# Values joined by “and” are separate entries in the source; they are usually repeats but may differ in a detail not shown here. Identical values can stand only once. Inconclusive results are not listed. Active and inactive are the calls of the source. Calls follow the shape of the dose curve; as a rule, active = well fitted cell-killing curve with a large enough effect in the repeat runs; inconclusive = weak or mixed curves; inactive = flat fitted curve, though single readings scatter.
# Assay: qHTS assay for small molecule agonists of the antioxidant response element (ARE) signaling pathway measured by Nrf2-dependant transcriptional activity - cell viability counter screen (AID 720653)
# Conditions: ARE-bla HepG2 viability, CellTiter-Glo ATP luminescence, 16 h; max response: stronger effect = lower value
# Excerpt: National Center for Advancing Translational Sciences [NCATS] NIH Chemical Genomics Center [NCGC] U.S. Environmental Protection Agency [EPA] National Institutes of Environmental Health Sciences [NIEHS] National Toxicology Program [NTP] Assay Overview: Oxidative stress has been implicated in the pathogenesis of a variety of diseases ranging from cancer to neurodegeneration. The antioxidant response element (ARE) signaling pathway plays an important role in the amelioration of oxidative stress. The CellSensor ARE-bla HepG2 cell line (Invitrogen) can be used for analyzing the Nrf2/antioxidant response signaling pathway. Nrf2 (NF-E2-related factor 2) and Nrf1 are transcription factors that bind to AREs and activate these genes. The CellSensor ARE-bla HepG2 cell line contains a beta-lactamase reporter gene under control of the Antioxidant Response Element (ARE) stably integrated into HepG2 cells. The activation of the report gene under culture conditions can be detected by fluorescence intensity. The cytotoxicity of the compounds against the ARE-bla HepG2 cell line was quantified by measuring the intracellular ATP content.
# Assay Protocol Summary: ARE-bla HepG2 cells were dispensed at 2,000 cells/5 ul/well in 1536-well black wall/clear bottom plates using a Multidrop Combi (ThermoFisher Scientific, Waltham, MA) dispenser. After the assay plates were incubated at 37C/5% CO2 for 5 hrs, 23 nL of compounds dissolved in DMSO, positive controls or DMSO only was transferred to the assay plate by a pintool work station (Kalypsys, San Diego, CA). The plates were incubated at 37C/5% CO2 for 16 hrs. After 1 uL of LiveBLAzer B/G FRET substrate was added using a Flying Reagent Dispenser (FRD) (Aurora Discovery, San Diego, CA), the assay plates were incubated at room temperature for 2 hrs. The fluorescence intensity was measured by an Envision (PerkinElmer, Shelton, CT) plate reader. Cell viability using CellTiter Glo viability assay (Promega, Madison, WI) was also measured by adding 4 ul/well of CellTiter-Glo reagent into the same assay plate using a FRD. After 30 min incubation at room temperature, the luminescence intensity in the plates was measured using a ViewLux (PerkinElmer) plate reader.
# % is scaled to controls: 0 for no effect and ±100 for the full control effect.
row,SMILES,max response
1,Nc1ccc(N=Nc2ccccc2)c(N)c1,-16.9% (inactive)
2,CC(C)S,14.7% (inactive)
3,Nc1cc(C(=O)O)c(O)c(S(=O)(=O)O)c1,2.52% (inactive)
4,Nc1ccccc1O,-24.7% (inactive)
5,NC(=O)Nc1nc2ccccc2[nH]1,-9.91% (inactive)
6,COc1ccc(C(=O)Nc2ccccc2)cc1[N+](=O)[O-],0.739% (inactive)
7,NC(=O)c1ccc([N+](=O)[O-])cc1,5.8% (inactive)
8,CC(=O)Nc1cccc(C)c1,-7.75% (inactive)
9,CCCCC(CC)COCCCN (stereo not given),-14.9% (inactive)
10,COc1ccc(C)cc1N,-10.4% (inactive)
11,C=CC(C)(O)CCCC(C)CCCC(C)CCCC(C)C (stereo not given),0.618% (inactive)
12,O=C(O)c1ccc([N+](=O)[O-])cc1,-7.35% (inactive) and -20.8% (inactive)
13,Cc1cccnc1,-3.56% (inactive)
14,CC(C)(C)C(=O)C1C(=O)c2ccccc2C1=O,-24.2% (inactive)
15,C/C(Cl)=C/CCl,5.48% (inactive)
16,CCCCC(CC)COC(=O)COc1ccc(Cl)cc1Cl (stereo not given),-8.61% (inactive) and -1.82% (inactive)
17,CC(C)OCC1CO1 (stereo not given),0.394% (inactive)
18,Cc1c(N)cccc1Cl,-6.28% (inactive)
19,c1ccc(CSCc2ccccc2)cc1,-4.18% (inactive)
20,O=C1c2ccccc2C(=O)C1(O)O,-29.9% (inactive)

row,SMILES,max response
1,Cc1ccc(N)cc1[N+](=O)[O-],-10.7% (inactive)
2,O=[N+]([O-])c1cc(Cl)c(Cl)c(Cl)c1Cl,-4.59% (inactive)
3,c1cc2c3c(c1)ccc1cccc(c13)C2,-4.5% (inactive)
4,Cc1cc2nc(N)sc2cc1C,-19.7% (inactive)
5,Oc1ccc(O)c2c(O)cccc12,-23% (inactive)
6,Nc1ccc2c(c1)C(=O)c1ccccc1C2=O,-14.7% (inactive) and -7.62% (inactive)
7,CCCCCCCCOc1ccc(C(=O)O)cc1,-6.08% (inactive)
8,Nc1ccc(-c2ccc(N)c(O)c2)cc1O,1.43% (inactive)
9,O=[N+]([O-])c1cc(N(CCO)CCO)ccc1NCCO,-24.7% (inactive)
10,CCCCCCCCC1CO1 (stereo not given),14.9% (inactive)
11,CN(C)c1ccc(C(=N)c2ccc(N(C)C)cc2)cc1,-25.3% (inactive)
12,COc1ccc([N+](=O)[O-])cc1N,-6.61% (inactive) and -1.85% (inactive)
13,CCOc1ccc2nc(N)sc2c1,-3.62% (inactive)
14,Cc1ccc(S(N)(=O)=O)cc1,3.25% (inactive) and -8.35% (inactive)
15,CC(/C=C/C=C(C)/C=C/C(=O)O)=C\C=C\C=C(C)\C=C\C=C(C)\C=C\C(=O)O,-1.24% (inactive)
16,Cc1cc(=O)oc2cc(O)cc(O)c12,0.736% (inactive)
17,CN(C)c1ccc(Cc2ccc(N(C)C)cc2)cc1,-17.1% (inactive) and 8.5% (inactive)
18,Oc1cc2c(cc1O)[C@H]1c3ccc(O)c(O)c3OC[C@@]1(O)C2,-29.6% (inactive)
19,O=CC(=O)c1ccccc1,-2.84% (inactive)
20,Clc1nc2ccccc2nc1Cl,0.874% (inactive)
